Screening results: PubChem, The Scripps Research Institute Molecular Screening Center
Most compounds without a hit are left out; they make up all but 0.9% or so of the library.
PPARg SRC-3 ag: promotes SRC-3 coactivator recruitment by human PPARgamma | 0.26% of 200,000 active | biochemical PPARgamma/SRC-3 coactivator recruitment assay | P37231 | activation, % at 8 µM; in the data active = activation above about 23%;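 also: 0% = DMSO and 100% = reference agonist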
Target sequence (P37231 whole entry, looked up): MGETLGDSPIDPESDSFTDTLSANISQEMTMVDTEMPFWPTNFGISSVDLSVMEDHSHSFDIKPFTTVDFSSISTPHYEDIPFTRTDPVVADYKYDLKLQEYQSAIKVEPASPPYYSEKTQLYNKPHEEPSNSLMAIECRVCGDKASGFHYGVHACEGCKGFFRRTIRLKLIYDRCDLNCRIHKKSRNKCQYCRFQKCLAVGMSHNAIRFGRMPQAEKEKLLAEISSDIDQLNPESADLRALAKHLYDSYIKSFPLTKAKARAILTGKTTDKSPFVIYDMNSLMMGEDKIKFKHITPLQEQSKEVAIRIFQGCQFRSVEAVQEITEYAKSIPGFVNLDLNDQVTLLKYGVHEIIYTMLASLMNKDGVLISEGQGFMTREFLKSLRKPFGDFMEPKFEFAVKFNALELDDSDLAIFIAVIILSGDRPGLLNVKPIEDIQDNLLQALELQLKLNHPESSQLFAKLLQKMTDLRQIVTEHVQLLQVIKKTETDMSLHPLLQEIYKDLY
PPARg SRC-2 ag: promotes SRC-2 coactivator recruitment by human PPARgamma; P37231; PPARgamma LBD-SRC-2 recruitment, biochemical; activation, % at 8 µM; 0.34% of 200,000 active; AID 1032; in the data active = activation above about 22%;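 also: 0% = vehicle and 100% = reference agonist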
SRC2 TRFRET art: TR-FRET artefact, counter-screen to PPARgamma/SRC-2 agonist assay; hits give high values; TR-FRET ratio at 8 µM; 0.4% of 200,000 active
PPARg SRC1 recr: PPARgamma-driven SRC-1 recruitment agonism; P37231; PPARgamma-SRC-1 coactivator recruitment biochemical assay; activation, % at 8 µM; 0.41% of 200,000 active; in the data active = activation above about 19%;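 also: 0% = DMSO and 100% = reference agonist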
SRC3 TRFRET art: TR-FRET artefact, counter-screen to PPARgamma/SRC-3 agonist assay; 0.39% of 99,000 active; PPARgamma/SRC-3 format; hits give high values; TR-FRET ratio at 8 µM
SRC1 TRFRET art: counter-screen for PPARgamma SRC-1 recruitment agonists: TR-FRET artefact | TR-FRET detection artefact counter-screen, emission ratio; hits give high values | TR-FRET ratio at 8 µM | 0.34% of 99,000 active | AID 1051; in the data active = TR-FRET ratio above about 2300
Numbers without * were called inactive. Rule as the data show it, unless noted: active = TR-FRET ratio above about 2000; inactive = the rest.

Screening CC1(C)Cc2c(C#N)c(SCC(=O)c3ccccc3)nc(N3CCOCC3)c2CO1 returned PPARg SRC-3 ag -9, PPARg SRC-2 ag 60*, SRC2 TRFRET art 3056* and PPARg SRC1 recr 2.
For Cc1ccccc1-c1nn(-c2ccc(F)cc2F)cc1CNCCCN(C)C the results were PPARg SRC-3 ag -5, PPARg SRC-2 ag -10, SRC2 TRFRET art 1443, PPARg SRC1 recr -11, SRC3 TRFRET art 1508 and SRC1 TRFRET art 1527.
Screening CC(C)N(C)C(=O)C(=O)c1cccn1-c1cccc(Cl)c1C#N returned PPARg SRC-3 ag 6, PPARg SRC-2 ag 7, SRC2 TRFRET art 1459, PPARg SRC1 recr 8, SRC3 TRFRET art 1624 and SRC1 TRFRET art 2315*.
O=C(/C=C/c1ccccc1)N1CCN(CCN2C(=O)c3cccc4cccc(c34)C2=O)CC1 was read as PPARg SRC-3 ag 1, PPARg SRC-2 ag -1, SRC2 TRFRET art 1515, PPARg SRC1 recr 4, SRC3 TRFRET art 1647 and SRC1 TRFRET art 1699.
Screening COc1cccc(C2=NCCc3cc4c(cc32)OCO4)c1OC returned PPARg SRC-3 ag 1, PPARg SRC-2 ag 5, SRC2 TRFRET art 1481, PPARg SRC1 recr 2, SRC3 TRFRET art 1576 and SRC1 TRFRET art 1702.
Screening CC1CCC(NC(=O)CCNC(=O)c2ccccc2)CC1 (stereo not drawn) returned PPARg SRC-3 ag 2, PPARg SRC-2 ag -7, SRC2 TRFRET art 1544, PPARg SRC1 recr 2, SRC3 TRFRET art 1557 and SRC1 TRFRET art 1943.
For Cc1ccc(NC2=NCC(=O)N2Cc2cccs2)cc1C the results were PPARg SRC-3 ag 9, PPARg SRC-2 ag 2, SRC2 TRFRET art 1632, PPARg SRC1 recr 4, SRC3 TRFRET art 1596 and SRC1 TRFRET art 1662.
O=C(c1ccc2c(c1)OCCO2)N1CCCC(CNS(=O)(=O)c2cccs2)C1 (stereo not drawn) was read as PPARg SRC-3 ag 2, PPARg SRC-2 ag -2, SRC2 TRFRET art 1660, PPARg SRC1 recr 5, SRC3 TRFRET art 1650 and SRC1 TRFRET art 1664.
O=C(CCN1C(=O)c2cccc3cccc(c23)C1=O)NCc1ccco1 was read as PPARg SRC-3 ag 1, PPARg SRC-2 ag 1, SRC2 TRFRET art 1647, PPARg SRC1 recr 4, SRC3 TRFRET art 1579 and SRC1 TRFRET art 1759.
CCOc1ccccc1-c1nc(-c2ccc(NC(=O)Cc3ccccc3OC)cc2)no1 was read as PPARg SRC-3 ag 3, PPARg SRC-2 ag 2, SRC2 TRFRET art 2140* and PPARg SRC1 recr 1.
`CC1CN(c2ccc([N+](=O)[O-])nc2)CC(C)O1` (stereo not drawn) gave PPARg SRC-3 ag -3, PPARg SRC-2 ag -5, SRC2 TRFRET art 1632, PPARg SRC1 recr 3, SRC3 TRFRET art 1413 and SRC1 TRFRET art 1719.
Cc1sc2ncnc(N3CCCC(C)C3)c2c1C (stereo not drawn) was read as PPARg SRC-3 ag 8, PPARg SRC-2 ag 8, SRC2 TRFRET art 1605, PPARg SRC1 recr 7, SRC3 TRFRET art 1668 and SRC1 TRFRET art 2093.
O=C(Nc1nc(-c2nc3ccccc3s2)cs1)C1COc2ccccc2O1 (stereo not drawn) was read as PPARg SRC-3 ag 10, PPARg SRC-2 ag 17, SRC2 TRFRET art 1973*, PPARg SRC1 recr 9, SRC3 TRFRET art 1956 and SRC1 TRFRET art 2597*.
Screening CCOC(=O)c1cnc2c(C(F)(F)F)cccc2c1N1CCOCC1 returned PPARg SRC-3 ag -3, PPARg SRC-2 ag -1, SRC2 TRFRET art 1583 and PPARg SRC1 recr -9.
Screening CC(C)CCNC(=O)CCCn1c(=O)[nH]c2ccc(Br)cc2c1=O returned PPARg SRC-3 ag 10, PPARg SRC-2 ag 8, SRC2 TRFRET art 1635 and PPARg SRC1 recr 1.
O=C(CSc1nnc2c3ccccc3c3ccccc3c2n1)Nc1ccccc1F was read as PPARg SRC-3 ag 8, PPARg SRC-2 ag 5, SRC2 TRFRET art 1707 and PPARg SRC1 recr -1.
`COC(=O)c1sccc1NC(=S)N1CCN(c2ccccc2F)CC1` gave PPARg SRC-3 ag 1, PPARg SRC-2 ag 3, SRC2 TRFRET art 1633, PPARg SRC1 recr 5, SRC3 TRFRET art 1482 and SRC1 TRFRET art 1844.
Screening O=C(CSc1nnc(-c2ccc(F)cc2)c2ccccc12)Nc1ccccc1 returned PPARg SRC-3 ag 8, PPARg SRC-2 ag 6, SRC2 TRFRET art 1768, PPARg SRC1 recr 11, SRC3 TRFRET art 2080* and SRC1 TRFRET art 2120.
`Cc1ccsc1/C=N/Nc1nc2ccccc2[nH]1` gave PPARg SRC-3 ag 8, PPARg SRC-2 ag 17, SRC2 TRFRET art 1670, PPARg SRC1 recr 13, SRC3 TRFRET art 1746 and SRC1 TRFRET art 2515*.
COc1ccccc1OC(=O)CCN1c2ccccc2Sc2ccccc21 was read as PPARg SRC-3 ag -2, PPARg SRC-2 ag 5, SRC2 TRFRET art 1756, PPARg SRC1 recr -9, SRC3 TRFRET art 2481* and SRC1 TRFRET art 1668.
CN(C)c1ccc(N=C/C=C2\N(C)c3ccccc3C2(C)C)cc1 was read as PPARg SRC-3 ag 28*, PPARg SRC-2 ag 8, SRC2 TRFRET art 1577 and PPARg SRC1 recr 3.
For COc1ccc(CCN(Cc2nc3ccccc3c(=O)[nH]2)C(=O)c2ccco2)cc1OC the results were PPARg SRC-3 ag -1, PPARg SRC-2 ag -1, SRC2 TRFRET art 1517 and PPARg SRC1 recr 20*.
COc1ccc(CNC(=O)C(CCSC)NS(=O)(=O)c2ccccc2F)cc1 (stereo not drawn) was read as PPARg SRC-3 ag 0, PPARg SRC-2 ag 1, SRC2 TRFRET art 1576, PPARg SRC1 recr 3, SRC3 TRFRET art 1544 and SRC1 TRFRET art 1854.
Cc1nc(SCc2nc3ccccc3[nH]2)c2oc3ccccc3c2n1 was read as PPARg SRC-3 ag -10, PPARg SRC-2 ag 3, SRC2 TRFRET art 1383 and PPARg SRC1 recr 3.
CCOC(=O)c1c(C)nc2c(c(SC)nn2-c2ccccc2)c1N was read as PPARg SRC-3 ag 2, PPARg SRC-2 ag 9, SRC2 TRFRET art 1610 and PPARg SRC1 recr 2.
For Cc1cccc(N(CC(=O)N2CCN(c3ccc(F)cc3)CC2)S(C)(=O)=O)c1C the results were PPARg SRC-3 ag 2, PPARg SRC-2 ag 0, SRC2 TRFRET art 1524, PPARg SRC1 recr 29*, SRC3 TRFRET art 1507 and SRC1 TRFRET art 2469*.
`COc1ccccc1NC(=O)CSc1ncnc2c1oc1ccccc12` gave PPARg SRC-3 ag 13, PPARg SRC-2 ag 2, SRC2 TRFRET art 1618 and PPARg SRC1 recr -5.
COc1ccc(OC)c(-c2c3cc(O)c(=O)cc-3oc3cc(O)c(O)cc23)c1 was read as PPARg SRC-3 ag 10, PPARg SRC-2 ag 23*, SRC2 TRFRET art 1565, PPARg SRC1 recr 17, SRC3 TRFRET art 1906 and SRC1 TRFRET art 2166.
